# About 2,000 (36%) of roughly 5,500 compounds were called active. Another 18% or so got no clear call; they are omitted. This is one part of the list. Values without a mark were called inactive. Cut-off read from the data, not from the text of the source: active = normalized growth mostly below about 0.91 (no sharp cut-off); inconclusive = no clear call, values can overlap the other calls; inactive = mostly above about 0.92.
# Assay: chemical genetic growth profiling, strain panel (AID 1159580);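 note: tested at 20 µM; growth read once vehicle control cultures reached saturation at 30 °C; 1 = growth at the plate median or of vehicle wells; lower values mean less growth of the strain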
# Details: S. cerevisiae deletion strains, growth OD
# [1] = locus YAL021C, strain ccr4, stronger effect = lower value
# [2] = locus YAL026C, strain drs2, stronger effect = lower value
# [3] = locus YAL030W, strain snc1, stronger effect = lower value
# [4] = locus YBL061C, strain skt5, stronger effect = lower value
# [5] = locus YBR009C, strain hhf1, stronger effect = lower value
# [6] = locus YBR023C, strain chs3, stronger effect = lower value
# [7] = locus YBR171W, strain sec66, stronger effect = lower value
# [8] = locus YBR231C, strain swc5, stronger effect = lower value
# [9] = locus YBR279W, strain paf1, stronger effect = lower value
# [10] = locus YCL011C, strain gbp2, stronger effect = lower value
# [11] = locus YCL016C, strain dcc1, stronger effect = lower value
# [12] = locus YCL061C, strain MRC1, stronger effect = lower value
# [13] = locus YCL069W, strain vba3, stronger effect = lower value
# [14] = locus YCR088W, strain abp1, stronger effect = lower value
# [15] = locus YDL005C, strain med2, stronger effect = lower value
# [16] = locus YDL040C, strain nat1, stronger effect = lower value
# [17] = locus YDR001C, strain nth1, stronger effect = lower value
# [18] = locus YDR069C, strain doa4, stronger effect = lower value
# [19] = locus YDR137W, strain rgp1, stronger effect = lower value
# [20] = locus YDR159W, strain sac3, stronger effect = lower value
# [21] = locus YDR297W, strain sur2, stronger effect = lower value
# [22] = locus YDR334W, strain swr1, stronger effect = lower value
# [23] = locus YDR335W, strain msn5, stronger effect = lower value
# [24] = locus YDR392W, strain spt3, stronger effect = lower value
# [25] = locus YEL003W, strain gim4, stronger effect = lower value
# [26] = locus YEL037C, strain rad23, stronger effect = lower value
# [27] = locus YEL061C, strain CIN8 (second series), stronger effect = lower value
# [28] = locus YER015W, strain faa2, stronger effect = lower value
# [29] = locus YER016W, strain bim1, stronger effect = lower value
# [30] = locus YER111C, strain swi4, stronger effect = lower value
# [31] = locus YER155C, strain BEM2 (second series), stronger effect = lower value
# [32] = locus YFR010W, strain ubp6, stronger effect = lower value
# [33] = locus YGL167C, strain pmr1, stronger effect = lower value
# [34] = locus YGL173C, strain kem1, stronger effect = lower value
# [35] = locus YGL227W, strain vid30, stronger effect = lower value
# [36] = locus YGL240W, strain doc1, stronger effect = lower value
# [37] = locus YGL253W, strain hxk2, stronger effect = lower value
# [38] = locus YHR013C, strain ard1, stronger effect = lower value
# [39] = locus YHR027C, strain rpn1, stronger effect = lower value
# [40] = locus YHR030C, strain SLT2, stronger effect = lower value
# [41] = locus YHR079C, strain IRE1, stronger effect = lower value
# [42] = locus YHR142W, strain chs7, stronger effect = lower value
# [43] = locus YJL092W, strain hpr5, stronger effect = lower value
# [44] = locus YJL095W, strain BCK1 (second series), stronger effect = lower value
# [45] = locus YJL095W, strain BCK1, stronger effect = lower value
# [46] = locus YJL115W, strain asf1, stronger effect = lower value
# [47] = locus YJL129C, strain trk1, stronger effect = lower value
# [48] = locus YJL154C, strain vps35, stronger effect = lower value
# [49] = locus YJL164C, strain tpk1, stronger effect = lower value
# [50] = locus YJL166W, strain qcr8, stronger effect = lower value
# [51] = locus YJL187C, strain SWE1, stronger effect = lower value
# [52] = locus YJR066W, strain TOR1, stronger effect = lower value
# [53] = locus YKL160W, strain elf1, stronger effect = lower value
# [54] = locus YKR026C, strain gcn3, stronger effect = lower value
# [55] = locus YKR091W, strain srl3, stronger effect = lower value
# [56] = locus YLL001W, strain dnm1, stronger effect = lower value
# [57] = locus YLL026W, stronger effect = lower value
# [58] = locus YLL041C, strain sdh2, stronger effect = lower value
# [59] = locus YLR027C, strain aat2, stronger effect = lower value
# [60] = locus YLR113W, strain HOG1, stronger effect = lower value
# [61] = locus YLR221C, strain rsa3, stronger effect = lower value
# [62] = locus YLR258W, strain gsy2, stronger effect = lower value
# [63] = locus YLR262C, strain YPT6 (second series), stronger effect = lower value
# [64] = locus YLR320W, strain mms22, stronger effect = lower value
# [65] = locus YLR342W, strain FKS1, stronger effect = lower value
# [66] = locus YLR357W, strain rsc2, stronger effect = lower value
# [67] = locus YLR370C, strain arc18, stronger effect = lower value
# [68] = locus YLR384C, strain iki3, stronger effect = lower value
# [69] = locus YML120C, strain ndi1, stronger effect = lower value
# [70] = locus YMR058W, strain fet3, stronger effect = lower value
# [71] = locus YMR125W, strain sto1, stronger effect = lower value
# [72] = locus YMR129W, stronger effect = lower value
# [73] = locus YMR205C, strain PFK2, stronger effect = lower value
# [74] = locus YMR231W, strain pep5, stronger effect = lower value
# [75] = locus YNL071W, strain lat1, stronger effect = lower value
# [76] = locus YNL183C, strain NPR1, stronger effect = lower value
# [77] = locus YNL209W, strain ssb2, stronger effect = lower value
# [78] = locus YNL248C, strain rpa49, stronger effect = lower value
# [79] = locus YNL322C, strain KRE1 (second series), stronger effect = lower value
# [80] = locus YNR049C, strain mso1, stronger effect = lower value
# [81] = locus YOR001W, strain rrp6, stronger effect = lower value
# [82] = locus YOR070C, strain gyp1, stronger effect = lower value
# [83] = locus YOR080W, strain dia2, stronger effect = lower value
# [84] = locus YOR083W, strain WHI5, stronger effect = lower value
# [85] = locus YOR106W, strain vam3, stronger effect = lower value
# [86] = locus YOR231W, strain MKK1, stronger effect = lower value
# [87] = locus YOR265W, strain rbl2, stronger effect = lower value
# [88] = locus YOR270C, strain vph1, stronger effect = lower value
# [89] = locus YOR290C, strain snf2, stronger effect = lower value
# [90] = locus YPL051W, strain arl3, stronger effect = lower value
# [91] = locus YPL078C, strain atp4, stronger effect = lower value
# [92] = locus YPL106C, strain sse1, stronger effect = lower value
# [93] = locus YPL240C, strain hsp82, stronger effect = lower value
# [94] = locus YPL256C, strain CLN2, stronger effect = lower value
smiles,measurement,setting,value
CCN1CCN(c2cc3c(cc2F)c(=O)c(C(=O)O)cn3C2CC2)CC1,normalized growth,[1],1.04
same,normalized growth,[2],1.01
same,normalized growth,[3],1.01
same,normalized growth,[4],1.01
same,normalized growth,[5],1
same,normalized growth,[6],1.01
same,normalized growth,[7],1.02
same,normalized growth,[8],1.02
same,normalized growth,[9],1.01
same,normalized growth,[10],1.01
same,normalized growth,[11],0.997
same,normalized growth,[12],1.01
same,normalized growth,[13],1.01
same,normalized growth,[14],1.01
same,normalized growth,[15],1.02
same,normalized growth,[16],1.01
same,normalized growth,[17],1.01
same,normalized growth,[18],1
same,normalized growth,[19],0.969
same,normalized growth,[20],1.01
same,normalized growth,"locus YDR195W, strain ref2",1.04
same,normalized growth,[21],1.01
same,normalized growth,[22],1.02
same,normalized growth,[23],1.03
same,normalized growth,[24],1
same,normalized growth,[25],1.01
same,normalized growth,[26],1.01
same,normalized growth,[27],1.02
same,normalized growth,[28],1.01
same,normalized growth,[29],0.995
same,normalized growth,[30],1.02
same,normalized growth,[31],1.01
same,normalized growth,[32],1.01
same,normalized growth,[33],1.02
same,normalized growth,[34],1
same,normalized growth,[35],1.01
same,normalized growth,[36],0.997
same,normalized growth,[37],1.01
same,normalized growth,[38],1.04
same,normalized growth,[39],1.02
same,normalized growth,[40],0.992
same,normalized growth,[41],0.986
same,normalized growth,[42],1.02
same,normalized growth,[43],1.01
same,normalized growth,[44],1.02
same,normalized growth,[45],0.995
same,normalized growth,[46],0.989
same,normalized growth,[47],1.03
same,normalized growth,[48],1.02
same,normalized growth,[49],1.01
same,normalized growth,[50],1
same,normalized growth,[51],1.01
same,normalized growth,[52],0.962
same,normalized growth,[53],1
same,normalized growth,[54],1.01
same,normalized growth,[55],1
same,normalized growth,[56],1.02
same,normalized growth,[57],1
same,normalized growth,[58],1.01
same,normalized growth,[59],1.01
same,normalized growth,[60],1.03
same,normalized growth,[61],1.01
same,normalized growth,[62],1.01
same,normalized growth,[63],0.962
same,normalized growth,[64],0.854 (active)
same,normalized growth,[65],1.02
same,normalized growth,[66],0.994
same,normalized growth,[67],1.02
same,normalized growth,[68],1
same,normalized growth,[69],1.01
same,normalized growth,[70],1.01
same,normalized growth,[71],1.02
same,normalized growth,[72],1.01
same,normalized growth,[73],1
same,normalized growth,[74],1.02
same,normalized growth,[75],1.02
same,normalized growth,[76],0.935
same,normalized growth,[77],1.03
same,normalized growth,[78],1.01
same,normalized growth,[79],1
same,normalized growth,[80],1.01
same,normalized growth,[81],1.01
same,normalized growth,[82],1.02
same,normalized growth,[83],0.992
same,normalized growth,[84],1.01
same,normalized growth,[85],0.994
same,normalized growth,[86],0.981
same,normalized growth,[87],1.01
same,normalized growth,[88],1.03
same,normalized growth,[89],0.957
same,normalized growth,[90],1.01
same,normalized growth,[91],1.02
same,normalized growth,[92],0.998
same,normalized growth,[93],1.01
same,normalized growth,[94],0.986
O=C(O)c1cn(-c2ccc(F)cc2)c2cc(N3CCNCC3)c(F)cc2c1=O,normalized growth,[1],0.949
same,normalized growth,[2],0.975
same,normalized growth,[3],0.964
same,normalized growth,[4],0.981
same,normalized growth,[5],0.979
same,normalized growth,[6],0.966
same,normalized growth,[7],0.958
same,normalized growth,[8],0.967
same,normalized growth,[9],0.959
same,normalized growth,[10],0.975
same,normalized growth,[11],0.983
same,normalized growth,[12],0.969
same,normalized growth,[13],0.983
same,normalized growth,[14],0.982
same,normalized growth,[15],0.985
same,normalized growth,[16],0.979
same,normalized growth,[17],0.952
same,normalized growth,[18],0.94
same,normalized growth,[19],0.921
same,normalized growth,[20],0.96
same,normalized growth,"locus YDR195W, strain ref2",0.921
same,normalized growth,[21],0.981
same,normalized growth,[22],0.938
same,normalized growth,[23],0.949
same,normalized growth,[24],1.02
same,normalized growth,[25],0.96
same,normalized growth,[26],0.959
same,normalized growth,[27],0.97
same,normalized growth,[28],0.983
same,normalized growth,[29],0.967
same,normalized growth,[30],0.967
same,normalized growth,[31],0.919
same,normalized growth,[32],0.949
same,normalized growth,[33],0.941
same,normalized growth,[34],0.984
same,normalized growth,[35],0.954
same,normalized growth,[36],0.944
same,normalized growth,[37],0.993
same,normalized growth,[38],0.982
same,normalized growth,[39],0.976
same,normalized growth,[40],1.04
same,normalized growth,[41],1.03
same,normalized growth,[42],1.01
same,normalized growth,[43],0.974
same,normalized growth,[44],0.977
same,normalized growth,[45],0.976
same,normalized growth,[46],0.963
same,normalized growth,[47],0.992
same,normalized growth,[48],0.97
same,normalized growth,[49],0.993
same,normalized growth,[50],0.947
same,normalized growth,[51],0.979
same,normalized growth,[52],0.985
same,normalized growth,[53],0.989
same,normalized growth,[54],0.962
same,normalized growth,[55],0.979
same,normalized growth,[56],0.977
same,normalized growth,[57],0.967
same,normalized growth,[58],0.977
same,normalized growth,[59],0.982
same,normalized growth,[60],0.975
same,normalized growth,[61],0.992
same,normalized growth,[62],0.979
same,normalized growth,[63],0.951
same,normalized growth,[64],0.981
same,normalized growth,[65],0.96
same,normalized growth,[66],0.958
same,normalized growth,[67],0.948
same,normalized growth,[68],0.971
same,normalized growth,[69],0.972
same,normalized growth,[70],0.968
same,normalized growth,[71],0.967
same,normalized growth,[72],0.997
same,normalized growth,[73],0.995
same,normalized growth,[74],0.973
same,normalized growth,[75],0.991
same,normalized growth,[76],0.982
same,normalized growth,[77],0.972
same,normalized growth,[78],1.02
same,normalized growth,[79],0.966
same,normalized growth,[80],0.979
same,normalized growth,[81],0.952
same,normalized growth,[82],0.984
same,normalized growth,[83],0.945
same,normalized growth,[84],0.987
same,normalized growth,[85],0.962
same,normalized growth,[86],1.01
same,normalized growth,[87],0.974
same,normalized growth,[88],0.947
same,normalized growth,[89],0.965
same,normalized growth,[90],0.955
same,normalized growth,[91],0.972
same,normalized growth,[92],0.895
same,normalized growth,[93],0.996
same,normalized growth,[94],1.06

# Source: PubChem BioAssay AID1159580 (chemical genetic matrix, 2015)
